“And” between values parts separate entries of the source, which are not always exact repeats. Equal entries are not always repeated. Records with an inconclusive call do not appear. Some structures have more than one record in an assay (separate samples or runs), and their calls can disagree. The source made the active and inactive calls. Unless noted, calls follow the shape of the dose curve; as a rule, active = well fitted curve in the direction sought with a large enough effect; inconclusive = small, poorly fitted or top-dose-only effect, or another doubt; inactive = no such curve, though single readings can be large; an effect the other way counts as inactive or inconclusive.
Experiments:
OV90 = assay: Primary qHTS to identify gynecologic anti-cancer compounds using libraries of approved drugs and bioactive compounds (AID 1345084); settings: Gynecologic cancer cell panel viability, ATPlite luminescence, 48 h; series mostly up to 57.5 µM; also: nearly all actives have a fitted effect of over 55% in size; also: potency is read from the fitted curve at half-maximal effect
In short: (§1)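 Cells, 1,000 per well, plated 16 h, then exposed 48 h at 37 C to compounds. Viability by ATPlite luminescence after 15 min at room temperature.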

PA-1 = assay: as above; settings: Gynecologic cancer cell panel viability, ATPlite luminescence, 48 h; series mostly up to 57.5 µM
In short: as §1

SKOV3 = assay: as above; settings: Gynecologic cancer cell panel viability, ATPlite luminescence, 48 h; series mostly up to 57.5 µM
In short: as §1

Tov-21-G = assay: as above; settings: Gynecologic cancer cell panel viability, ATPlite luminescence, 48 h; series mostly up to 57.5 µM
In short: as §1

Tov112D = assay: as above; settings: Gynecologic cancer cell panel viability, ATPlite luminescence, 48 h; series mostly up to 57.5 µM
In short: as §1

[1] = Drug repurposing screens with cells derived from glioblastoma tumor samples (AID 1345199); settings: GBM patient neurospheres viability, ATP luminescence, 48 h; also: nearly all actives have a fitted effect of over 40% in size; also: potency is read from the fitted curve at half-maximal effect; as to activity, negative = cell killing: % is scaled to controls: 0 for no effect and ±100 for the full control effect
In short: (§2)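 Primary testing used CD133+ neurospheres from four GBM patients, seven concentrations, 48 h exposure and ATP-based viability; confirmation added three slower-growing patient lines.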

astro = assay: as above; settings: viability, ATP luminescence, 48 h; series mostly up to 45.9 µM
In short: as §2

[2] = target: Nuclear receptor subfamily 1 group I member 2 (Rattus norvegicus) (UniProt Q9R1A7); assay: qHTS assay for small molecule activators of the rat pregnane X receptor (rPXR) signaling pathway (AID 651751; call rule not given here; also: 0% is about no effect); settings: rPXR reporter cells, luciferase (One-Glo), 24 h
[3] = qHTS assay for small molecule activators of the human pregnane X receptor (PXR) signaling pathway (AID 720659; call rule not given here; also: 0% is about no effect)
[4] = qHTS assay to identify inhibitors of the type 1 interferon - major histocompatibility complex class I in skeletal muscle: Counter screen cell viability and HiBit confirmation (AID 1347412); settings: iHSKM muscle cells + IFN-b, HiBiT or CellTiter-Glo, 24 h; Potency: HiBiT; Viability, at 45.9 µM (top of the series); also: % is scaled to controls: 0 for no effect and ±100 for the full control effect; nearly all actives have a fitted effect of over 60% in size
In short: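 HLA-B*08:01–HiBiT knock-in immortalized human myoblasts (C25cl48) stimulated with 4.0 ng/ml human IFN-beta and dosed with compound in a 12-point 1:3 titration (top final 46 uM). After 24 hrs at 37 C, HiBiT lytic luminescence or CellTiter Glo ATP read out.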

[5] = at 45.9 µM (top of the series), tumour line B
[6] = at 45.9 µM (top of the series), tumour line D
[7] = at 46 µM (top of the series), tumour line A
[8] = at 46.1 µM (top of the series), tumour line C
[9] = at 20 µM (top of the series), tumour line C
[10] = at 21.2 µM (top of the series), tumour line B

Chain of Nuclear receptor subfamily 1 group I member 2 (Rattus norvegicus) (Q9R1A7 whole entry, looked up): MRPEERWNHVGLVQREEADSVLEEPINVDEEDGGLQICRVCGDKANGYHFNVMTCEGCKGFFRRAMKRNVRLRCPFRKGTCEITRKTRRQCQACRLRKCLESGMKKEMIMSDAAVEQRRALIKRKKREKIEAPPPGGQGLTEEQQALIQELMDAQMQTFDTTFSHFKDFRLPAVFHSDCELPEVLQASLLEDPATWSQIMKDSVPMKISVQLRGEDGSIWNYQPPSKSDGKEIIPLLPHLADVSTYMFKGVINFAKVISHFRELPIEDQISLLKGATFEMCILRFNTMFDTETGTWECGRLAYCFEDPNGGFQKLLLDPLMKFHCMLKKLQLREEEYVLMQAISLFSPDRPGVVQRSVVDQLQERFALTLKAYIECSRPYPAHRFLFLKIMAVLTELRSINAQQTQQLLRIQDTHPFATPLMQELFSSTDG

CCn1cc(C(=O)O)c(=O)c2cc(F)c(N3CCNC(C)C3)c(F)c21 (stereo not given)
inactive: Potency (OV90) | Potency (PA-1) | Potency (SKOV3) | Potency (Tov-21-G) | Potency (Tov112D) | activity, negative = cell killing [1, 5] -18.8% and -6.47% | activity, negative = cell killing [1, 6] -1.92% and -11.9% | activity, negative = cell killing [1, 7] -14% and -29.8% | activity, negative = cell killing [1, 8] -19.8% and -7.41% | Potency (astro)

COc1ccc(CCN2CCN(CCCc3ccccc3)CC2)cc1OC
inactive: Potency (OV90) | Potency (PA-1) | Potency (SKOV3) | Potency (Tov112D)

NNCCc1ccccc1
inactive: Potency (OV90) | Potency (PA-1) | Potency (SKOV3) | Potency (Tov-21-G) | Potency (Tov112D) | activity, negative = cell killing [1, 9] -0.565% | activity, negative = cell killing [1, 10] -10.9% | Potency (astro)

NC[C@H](O)c1ccc(O)c(O)c1
inactive: Potency (OV90) | Potency (PA-1) | Potency (SKOV3) | Potency (Tov-21-G) | Potency (Tov112D) | activity, negative = cell killing [1, 5] -10.5% | activity, negative = cell killing [1, 6] -7.44% | activity, negative = cell killing [1, 7] -26.2% | activity, negative = cell killing [1, 8] -17.3% | Potency (astro) | max response [2] 2.15% | outcome [3]

Cn1cnc2c(F)c(Nc3ccc(Br)cc3Cl)c(C(=O)NOCCO)cc21
active: Potency (OV90) 1.58 µM
inactive: Potency (PA-1) | Potency (SKOV3) | Potency (Tov112D)

CC1(C)Cc2c(-c3ccccc3)c(-c3ccc(Cl)cc3)c(CC(=O)O)n2C1
inactive: Potency (OV90) | Potency (PA-1) | Potency (SKOV3) | Potency (Tov112D)

O=NN(CCCl)C(=O)NCCCl
inactive: Potency (OV90) | Potency (PA-1) | Potency (SKOV3) | Potency (Tov-21-G) | Potency (Tov112D) | activity, negative = cell killing [1, 5] -7.98% | activity, negative = cell killing [1, 6] -22.2% | activity, negative = cell killing [1, 7] -13.2% | activity, negative = cell killing [1, 8] -21% | Potency (astro) | max response [2] -1.45%

COc1cc(Nc2ncc3c(n2)-c2ccc(Cl)cc2C(c2c(F)cccc2OC)=NC3)ccc1C(=O)O
inactive: Potency (PA-1) | Potency (Tov-21-G) | Potency (Tov112D) | Potency [4]
28.2 µM (active) and inactive: Potency (OV90)
25.1 µM (active) and inactive: Potency (SKOV3)

COc1ccc2nc(S(=O)Cc3ncc(C)c(OC)c3C)[nH]c2c1 (stereo not given)
inactive: Potency (OV90) | Potency (PA-1) | Potency (SKOV3) | Potency (Tov-21-G) | Potency (Tov112D) | activity, negative = cell killing [1, 5] -19.3% | Potency (astro) | max response [2] 14.6%

CNC[C@H](O)c1cccc(O)c1
inactive: Potency (OV90) | Potency (PA-1) | Potency (SKOV3) | Potency (Tov-21-G) | Potency (Tov112D) | activity, negative = cell killing [1, 5] -2.77% | activity, negative = cell killing [1, 6] 6.94% | activity, negative = cell killing [1, 8] -5.24% | Potency (astro) | max response [2] 1.25% | outcome [3]

N=c1nc(N2CCCCC2)cc(N)n1O
inactive: Potency (OV90) | Potency (PA-1) | Potency (SKOV3) | Potency (Tov-21-G) | Potency (Tov112D) | activity, negative = cell killing [1, 5] -6.91% | activity, negative = cell killing [1, 6] -11% | activity, negative = cell killing [1, 7] -16.6% | Potency (astro)

NC(=O)c1cnccn1
inactive: Potency (OV90) | Potency (PA-1) | Potency (SKOV3) | Potency (Tov-21-G) | Potency (Tov112D) | activity, negative = cell killing [1, 5] -8.76% | activity, negative = cell killing [1, 6] -23.3% | activity, negative = cell killing [1, 7] -24.5% | activity, negative = cell killing [1, 8] -17% | Potency (astro) | max response [2] -0.614% and 3.04% | outcome [3]

CCN(CC)CCCC(C)Nc1ccnc2cc(Cl)ccc12 (stereo not given)
active: Potency (OV90) 5.62 µM | Potency ([1]; tumour line A) 15.8 µM
inactive: Potency (PA-1) | Potency (SKOV3) | Potency (Tov-21-G) | Potency (Tov112D) | activity, negative = cell killing [1, 8] 3.03% | Potency (astro)

C#Cc1cccc(Nc2ncnc3cc(OCCOC)c(OCCOC)cc23)c1
inactive: Potency (OV90) | Potency (PA-1) | Potency (Tov112D)
active: Potency (SKOV3) 10 µM

OC(CCN1CCCCC1)(c1ccccc1)C1CC2C=CC1C2 (stereo not given)
inactive: Potency (OV90) | Potency (PA-1) | Potency (SKOV3) | Potency (Tov-21-G) | Potency (Tov112D) | activity, negative = cell killing [1, 5] -6.31% and -18.3% | activity, negative = cell killing [1, 8] -5.16% | Potency (astro)

CC[C@@H](C)[C@H](NC(=O)[C@H](CC1CCCCC1)NC(=O)c1ccno1)C(=O)N1CCC2(CCc3ccccc32)CC1
inactive: Potency (OV90) | Potency (PA-1) | Potency (SKOV3) | Potency (Tov-21-G) | Potency (Tov112D) | Potency [4]

O=c1n(CCCN2CCN(c3cccc(Cl)c3)CC2)nc2ccccn12
inactive: Potency (OV90) | Potency (PA-1) | Potency (SKOV3) | Potency (Tov-21-G) | Potency (Tov112D) | activity, negative = cell killing [1, 9] -4.25% | activity, negative = cell killing [1, 10] -8.69% | activity, negative = cell killing ([1]; at 21.2 µM (top of the series), tumour line D) 3.95% | Potency (astro)

CC(=O)Oc1ccccc1C(=O)O
inactive: Potency (OV90) | Potency (PA-1) | Potency (SKOV3) | Potency (Tov-21-G) | Potency (Tov112D) | activity, negative = cell killing [1, 6] -4.86% | activity, negative = cell killing [1, 7] -15.2% | activity, negative = cell killing [1, 8] -19.2% | Potency (astro) | max response [2] -0.967% and 1.6% and -0.848% | outcome [3]

N[C@@H]1CONC1=O
inactive: Potency (OV90) | Potency (PA-1) | Potency (SKOV3) | Potency (Tov-21-G) | Potency (Tov112D) | activity, negative = cell killing [1, 5] -2.69% | activity, negative = cell killing [1, 6] 4.98% | activity, negative = cell killing [1, 7] -17.4% | activity, negative = cell killing [1, 8] -0.848% | Potency (astro)

— PubChem BioAssay (NCATS)
